Experimental data reported in PubChem BioAssay AID1159580 (chemical genetic matrix, 2015).
Hit rate of the full screen: of about 5,500 compounds, about 2,000 (36%) were called active. Roughly 18% stayed inconclusive and do not appear here. No stated cut-off is given here; in the data, active means normalized growth mostly below about 0.91 (no sharp cut-off); inconclusive means no clear call, values can overlap the other calls; inactive means mostly above about 0.92. This is one part of the list.

Assay: chemical genetic growth profiling, strain panel (AID 1159580);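 further: tested at 20 µM; growth read once vehicle control cultures reached saturation at 30 °C; 1 = growth at the plate median or of vehicle wells; lower values mean less growth of the strain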
Details: growth OD

Measured: normalized growth

Cc1ccc(-c2cc(C(F)(F)F)nn2-c2ccc(S(N)(=O)=O)cc2)cc1
inactive: S. cerevisiae deletion strains, locus YJR075W, strain HOC1, hits give low values 1.02 | S. cerevisiae deletion strains, locus YKL009W, strain mrt4, hits give low values 0.965 | S. cerevisiae deletion strains, locus YKL068W, hits give low values 1 | S. cerevisiae deletion strains, locus YKL085W, strain MDH1 (second series), hits give low values 1 | S. cerevisiae deletion strains, locus YKL085W, strain MDH1, hits give low values 1 | S. cerevisiae deletion strains, locus YKL160W, strain elf1, hits give low values 1.03 | S. cerevisiae deletion strains, locus YKL190W, strain CNB1, hits give low values 0.999 | S. cerevisiae deletion strains, locus YKR001C, strain vps1, hits give low values 0.988 | S. cerevisiae deletion strains, locus YKR026C, strain gcn3, hits give low values 1.03 | S. cerevisiae deletion strains, locus YKR091W, strain srl3, hits give low values 1.02 | S. cerevisiae deletion strains, locus YLL001W, strain dnm1, hits give low values 1.03 | S. cerevisiae deletion strains, locus YLL026W, hits give low values 1.02 | S. cerevisiae deletion strains, locus YLL041C, strain sdh2, hits give low values 1.02 | S. cerevisiae deletion strains, locus YLR027C, strain aat2, hits give low values 1.02 | S. cerevisiae deletion strains, locus YLR039C, strain RIC1, hits give low values 0.967 | S. cerevisiae deletion strains, locus YLR058C, strain SHM2, hits give low values 0.998 | S. cerevisiae deletion strains, locus YLR102C, strain apc9, hits give low values 1.01 | S. cerevisiae deletion strains, locus YLR113W, strain HOG1, hits give low values 0.984 | S. cerevisiae deletion strains, locus YLR221C, strain rsa3, hits give low values 1.03 | S. cerevisiae deletion strains, locus YLR258W, strain gsy2, hits give low values 1.02 | S. cerevisiae deletion strains, locus YLR262C, strain YPT6 (second series), hits give low values 1.01 | S. cerevisiae deletion strains, locus YLR262C, strain YPT6, hits give low values 0.939 | S. cerevisiae deletion strains, locus YLR268W, strain sec22, hits give low values 1.08 | S. cerevisiae deletion strains, locus YLR320W, strain mms22, hits give low values 1.04 | S. cerevisiae deletion strains, locus YLR330W, strain CHS5, hits give low values 1 | S. cerevisiae deletion strains, locus YLR342W, strain FKS1 (second series), hits give low values 1.04 | S. cerevisiae deletion strains, locus YLR342W, strain FKS1, hits give low values 1.03 | S. cerevisiae deletion strains, locus YLR357W, strain rsc2, hits give low values 1.09 | S. cerevisiae deletion strains, locus YLR370C, strain arc18, hits give low values 1.03 | S. cerevisiae deletion strains, locus YLR371W, strain rom2, hits give low values 1.02 | S. cerevisiae deletion strains, locus YLR384C, strain iki3, hits give low values 1.02 | S. cerevisiae deletion strains, locus YLR418C, strain cdc73, hits give low values 1.01 | S. cerevisiae deletion strains, locus YML016C, strain PPZ1, hits give low values 0.989 | S. cerevisiae deletion strains, locus YML032C, strain rad52, hits give low values 1.05 | S. cerevisiae deletion strains, locus YML120C, strain ndi1, hits give low values 1.03 | S. cerevisiae deletion strains, locus YML124C, strain tub3, hits give low values 1.01 | S. cerevisiae deletion strains, locus YMR058W, strain fet3, hits give low values 1.03 | S. cerevisiae deletion strains, locus YMR078C, strain ctf18, hits give low values 1.02 | S. cerevisiae deletion strains, locus YMR125W, strain sto1, hits give low values 1.03 | S. cerevisiae deletion strains, locus YMR129W, hits give low values 1.02 | S. cerevisiae deletion strains, locus YMR205C, strain PFK2, hits give low values 1.04 | S. cerevisiae deletion strains, locus YMR223W, strain ubp8, hits give low values 0.999 | S. cerevisiae deletion strains, locus YMR231W, strain pep5, hits give low values 1.03 | S. cerevisiae deletion strains, locus YMR263W, strain SAP30, hits give low values 1.01 | S. cerevisiae deletion strains, locus YMR307W, strain GAS1, hits give low values 0.959 | S. cerevisiae deletion strains, locus YNL067W, strain RPL9B, hits give low values 1.02 | S. cerevisiae deletion strains, locus YNL071W, strain lat1, hits give low values 1.02 | S. cerevisiae deletion strains, locus YNL128W, strain TEP1, hits give low values 1.02 | S. cerevisiae deletion strains, locus YNL153C, strain GIM3, hits give low values 1.03 | S. cerevisiae deletion strains, locus YNL183C, strain NPR1, hits give low values 0.954 | S. cerevisiae deletion strains, locus YNL209W, strain ssb2, hits give low values 1.02 | S. cerevisiae deletion strains, locus YNL233W, strain BNI4, hits give low values 1.02 | S. cerevisiae deletion strains, locus YNL248C, strain rpa49, hits give low values 1.03 | S. cerevisiae deletion strains, locus YNL250W, strain rad50, hits give low values 1.02 | S. cerevisiae deletion strains, locus YNL271C, strain bni1, hits give low values 1.01 | S. cerevisiae deletion strains, locus YNL298W, strain CLA4, hits give low values 0.992 | S. cerevisiae deletion strains, locus YNL307C, strain MCK1, hits give low values 1 | S. cerevisiae deletion strains, locus YNL322C, strain KRE1 (second series), hits give low values 1.03 | S. cerevisiae deletion strains, locus YNL322C, strain KRE1, hits give low values 0.997 | S. cerevisiae deletion strains, locus YNR049C, strain mso1, hits give low values 1.03 | S. cerevisiae deletion strains, locus YNR052C, strain pop2, hits give low values 1.01 | S. cerevisiae deletion strains, locus YOL006C, strain TOP1, hits give low values 1 | S. cerevisiae deletion strains, locus YOL012C, strain htz1 0.962 | S. cerevisiae deletion strains, locus YOL147C, strain pex11, hits give low values 1.01 | S. cerevisiae deletion strains, locus YOR001W, strain rrp6, hits give low values 1.03 | S. cerevisiae deletion strains, locus YOR061W, strain CKA2, hits give low values 0.998 | S. cerevisiae deletion strains, locus YOR069W, strain VPS5, hits give low values 0.996 | S. cerevisiae deletion strains, locus YOR070C, strain gyp1, hits give low values 1.02 | S. cerevisiae deletion strains, locus YOR080W, strain dia2, hits give low values 1.05 | S. cerevisiae deletion strains, locus YOR083W, strain WHI5, hits give low values 1.02 | S. cerevisiae deletion strains, locus YOR106W, strain vam3, hits give low values 1.04 | S. cerevisiae deletion strains, locus YOR136W, strain idh2, hits give low values 1.01 | S. cerevisiae deletion strains, locus YOR144C, strain elg1, hits give low values 1.01 | S. cerevisiae deletion strains, locus YOR184W, strain ser1, hits give low values 1.01 | S. cerevisiae deletion strains, locus YOR231W, strain MKK1, hits give low values 0.968 | S. cerevisiae deletion strains, locus YOR265W, strain rbl2, hits give low values 1.01 | S. cerevisiae deletion strains, locus YOR270C, strain vph1, hits give low values 1.07 | S. cerevisiae deletion strains, locus YOR290C, strain snf2, hits give low values 1.03 | S. cerevisiae deletion strains, locus YOR316C, strain cot1, hits give low values 1.01 | S. cerevisiae deletion strains, locus YPL051W, strain arl3, hits give low values 1.02 | S. cerevisiae deletion strains, locus YPL055C, strain LGE1, hits give low values 0.986 | S. cerevisiae deletion strains, locus YPL078C, strain atp4, hits give low values 1.02 | S. cerevisiae deletion strains, locus YPL106C, strain sse1, hits give low values 1.04 | S. cerevisiae deletion strains, locus YPL240C, strain hsp82, hits give low values 1.02 | S. cerevisiae deletion strains, locus YPL241C, strain CIN2, hits give low values 0.995 | S. cerevisiae deletion strains, locus YPL256C, strain CLN2, hits give low values 0.96 | S. cerevisiae deletion strains, locus YPR119W, strain clb2, hits give low values 1.01 | S. cerevisiae deletion strains, locus YPR141C, strain kar3, hits give low values 1 | S. cerevisiae deletion strains, locus YPR163C, strain tif3, hits give low values 1.02 | S. cerevisiae deletion strains, locus YPR167C, strain met16, hits give low values 1.01 | S. cerevisiae deletion strains, strain wtn01, hits give low values 1.03 | S. cerevisiae strains, strain wild type, hits give low values 0.996
